For the test, the target named is GST-Hu-p50 (Homo sapiens, UniProt P19838 7-356). In words: protein-binding microarray (PBM); PBM: ~300 nM protein, 6 mM HEPES pH 7.8, 80 mM KCl, 0.5 mM EDTA, 0.5 mM EGTA, 6% glycerol, 35 ng/ul poly-dIdC, 1% milk, 1 h, room temperature; Ap Aiptasia and Nv Nematostella (sea anemones) / Co Capsaspora / Aq Amphimedon (sponge) / Dm Drosophila / Hu human; RHD is the Rel homology domain; high values mean tight binding. As to conditions: dsDNA, one strand shown.
Sequence of GST-Hu-p50 (P19838 7-356): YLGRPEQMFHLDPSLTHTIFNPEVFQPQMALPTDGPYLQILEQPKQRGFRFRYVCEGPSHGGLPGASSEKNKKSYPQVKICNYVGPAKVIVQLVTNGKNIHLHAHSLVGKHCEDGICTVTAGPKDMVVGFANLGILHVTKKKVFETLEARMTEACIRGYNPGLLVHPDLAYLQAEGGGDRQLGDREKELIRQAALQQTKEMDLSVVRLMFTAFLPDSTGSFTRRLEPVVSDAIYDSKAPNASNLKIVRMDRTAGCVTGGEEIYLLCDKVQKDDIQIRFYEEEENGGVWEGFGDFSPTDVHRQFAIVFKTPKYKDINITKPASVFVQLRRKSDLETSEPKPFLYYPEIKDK
In the case of “CCGATTAACATCAGGGGTTACACTGATGTTAATCGGGTCTTGATTCGCTTGACGCTGCTG”, the binding signal turned out to be 1.37 z-score.

For the sequence “CCGATTAACATCAGTATTCCCCATGATGTTAATCGGGTCTTGATTCGCTTGACGCTGCTG”, the binding signal came to 5.14 z-score.

As for “CCGATTAACATCAACCCCGTTTCTGATGTTAATCGGGTCTTGATTCGCTTGACGCTGCTG”, the binding signal turned out to be 1.79 z-score.

In turn, “CCGATTAACATCAACATTTTCCCTGATGTTAATCGGGTCTTGATTCGCTTGACGCTGCTG” registered a binding signal of 4.21 z-score.

“CCGATTAACATCAATAAAGTCCCTGATGTTAATCGGGTCTTGATTCGCTTGACGCTGCTG” had a binding signal of 5.23 z-score.

For the sequence “CCGATTAACATCAAATATTTCCCTGATGTTAATCGGGTCTTGATTCGCTTGACGCTGCTG”, the binding signal stood at 4.62 z-score.

“CCGATTAACATCACATTTCCCCATGATGTTAATCGGGTCTTGATTCGCTTGACGCTGCTG” registered a binding signal of 5.25 z-score.

The sequence “CCGATTAACATCACCTTTAGGAGTGATGTTAATCGGGTCTTGATTCGCTTGACGCTGCTG” showed a binding signal of 1.11 z-score.

For “CCGATTAACATCAGGGGAACATATGATGTTAATCGGGTCTTGATTCGCTTGACGCTGCTG”, the binding signal came out at 4.06 z-score.

Sequence “CCGATTAACATCACCCCAACCCCTGATGTTAATCGGGTCTTGATTCGCTTGACGCTGCTG” displayed a binding signal of 1.66 z-score.

For the sequence “CCGATTAACATCAGGGGATAATATGATGTTAATCGGGTCTTGATTCGCTTGACGCTGCTG”, the binding signal was determined as 4.49 z-score.

The sequence “CCGATTAACATCAGGAAATTTCATGATGTTAATCGGGTCTTGATTCGCTTGACGCTGCTG” yielded a binding signal of 1.06 z-score.

Take “CCGATTAACATCAGCATTTTCCCTGATGTTAATCGGGTCTTGATTCGCTTGACGCTGCTG”: the binding signal is 3.25 z-score.

In the case of “CCGATTAACATCACCGAACTAACTGATGTTAATCGGGTCTTGATTCGCTTGACGCTGCTG”, the binding signal was 1.23 z-score.

With “CCGATTAACATCAGGGCATTACCTGATGTTAATCGGGTCTTGATTCGCTTGACGCTGCTG”, the binding signal was determined as 1.4 z-score.

Turning to “CCGATTAACATCAGGAAAAGTCCTGATGTTAATCGGGTCTTGATTCGCTTGACGCTGCTG”, the binding signal was determined as 1.57 z-score.

“CCGATTAACATCAAAAATTCCCATGATGTTAATCGGGTCTTGATTCGCTTGACGCTGCTG” returned a binding signal of 5.24 z-score.

“CCGATTAACATCAGGCATGCCCCTGATGTTAATCGGGTCTTGATTCGCTTGACGCTGCTG” came in with a binding signal of 1.89 z-score.

For the sequence “CCGATTAACATCAGGCAACCCCATGATGTTAATCGGGTCTTGATTCGCTTGACGCTGCTG”, the binding signal came out at 1.09 z-score.

“CCGATTAACATCACGGACACCCCTGATGTTAATCGGGTCTTGATTCGCTTGACGCTGCTG” gave a binding signal of 1.06 z-score.

For “CCGATTAACATCAGGAATCACCCTGATGTTAATCGGGTCTTGATTCGCTTGACGCTGCTG”, the binding signal is 3.31 z-score.

Take “CCGATTAACATCACCGGAATTTCTGATGTTAATCGGGTCTTGATTCGCTTGACGCTGCTG”: the binding signal was 2.22 z-score.

Turning to “CCGATTAACATCAATAATTTTCCTGATGTTAATCGGGTCTTGATTCGCTTGACGCTGCTG”, the binding signal came to 1.12 z-score.

“CCGATTAACATCAGGGAGAGCCCTGATGTTAATCGGGTCTTGATTCGCTTGACGCTGCTG”: the binding signal was determined as 2.37 z-score.

“CCGATTAACATCAGGAAAGTACCTGATGTTAATCGGGTCTTGATTCGCTTGACGCTGCTG” came in with a binding signal of 5.16 z-score.

The sequence “CCGATTAACATCACGTATTCCCCTGATGTTAATCGGGTCTTGATTCGCTTGACGCTGCTG” displayed a binding signal of 5.15 z-score.

For the sequence “CCGATTAACATCACTTTTTTCCCTGATGTTAATCGGGTCTTGATTCGCTTGACGCTGCTG”, the binding signal turned out to be 3.53 z-score.

“CCGATTAACATCAACGTTTTCCCTGATGTTAATCGGGTCTTGATTCGCTTGACGCTGCTG”: the binding signal was determined as 3.09 z-score.

Consider “CCGATTAACATCACAGATTTCCCTGATGTTAATCGGGTCTTGATTCGCTTGACGCTGCTG”, for which the binding signal amounted to 4.4 z-score.

On to “CCGATTAACATCAATTGGGAAATTGATGTTAATCGGGTCTTGATTCGCTTGACGCTGCTG”, for which the binding signal came out at 2.69 z-score.

Sequence “CCGATTAACATCAACGTTTCCCCTGATGTTAATCGGGTCTTGATTCGCTTGACGCTGCTG” yielded a binding signal of 5.04 z-score.

“CCGATTAACATCAGAGGTGCTTCTGATGTTAATCGGGTCTTGATTCGCTTGACGCTGCTG” came in with a binding signal of 1.84 z-score.

Take “CCGATTAACATCAGATTATCCCCTGATGTTAATCGGGTCTTGATTCGCTTGACGCTGCTG”: the binding signal came to 4.03 z-score.

In the case of “CCGATTAACATCATCTTTTTACTTGATGTTAATCGGGTCTTGATTCGCTTGACGCTGCTG”, the binding signal came to 1.01 z-score.

For the sequence “CCGATTAACATCACAATTTTCCCTGATGTTAATCGGGTCTTGATTCGCTTGACGCTGCTG”, the binding signal came to 4.58 z-score.

For “CCGATTAACATCACGTTTTTCCCTGATGTTAATCGGGTCTTGATTCGCTTGACGCTGCTG”, the binding signal is 3.49 z-score.

Take “CCGATTAACATCAGTAGTGGGGCTGATGTTAATCGGGTCTTGATTCGCTTGACGCTGCTG”: the binding signal is 1.09 z-score.

Regarding “CCGATTAACATCACAAATTTCCCTGATGTTAATCGGGTCTTGATTCGCTTGACGCTGCTG”, the binding signal came to 5.09 z-score.

Sequence “CCGATTAACATCAGGAAATACCATGATGTTAATCGGGTCTTGATTCGCTTGACGCTGCTG” yielded a binding signal of 1.08 z-score.

In turn, “CCGATTAACATCAAGGAAAGCCCTGATGTTAATCGGGTCTTGATTCGCTTGACGCTGCTG” registered a binding signal of 1.13 z-score.

These data come from publication PMC5700166.
